# Data as given in PubChem BioAssay (NCATS).
# Results filed as inconclusive are left out. A number with no mark means an inactive call. Calls of active or inactive are those of the source. Calls follow the shape of the dose curve; as a rule, active = well fitted inhibition curve with a large enough effect; inconclusive = small, poorly fitted or top-dose-only effect; inactive = flat fitted curve, though single readings scatter.
# Target: Aldehyde dehydrogenase, mitochondrial (Homo sapiens) (UniProt P05091)
# Experiment: qHTS for Inhibitors of the Aldehyde Dehydrogenase Family (ALDH2) Primary screen (AID 2061308);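 also: plate controls were vehicle for no effect and reference inhibitor for full effect; nearly all actives have a fitted effect of over 55% in size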
# Conditions: ALDH2 enzyme inhibition qHTS, 1536-well; series mostly up to 56 µM; activity change, negative = inhibition: at the top concentration
Structure (SMILES),"activity change, negative = inhibition",Potency
N#CN1CCC(NS(=O)(=O)c2cccc(C(F)(F)F)c2)CC1,1.12%,–
C=C[C@H](/C=C\c1ccc(O)cc1)c1ccc(O)cc1,5.54%,–
Cc1ccc(NS(=O)(=O)c2ccc(Cl)cc2)cc1C,-11.8%,–
Cc1cc(NS(=O)(=O)c2ccc(NC(=O)Cc3ccc(Cl)cc3Cl)cc2)no1,-8.81%,–
O=C(NC(NC(=S)Nc1ccc(F)c([N+](=O)[O-])c1)C(Cl)(Cl)Cl)C(c1ccccc1)c1ccccc1 (stereo not given),-10.4% [at 16.9 µM],–
Cn1c2cc(B(O)O)sc2c2cnn(Cc3c(F)cccc3F)c(=O)c21,2.55%,–
COc1cccc(-n2cnc3cc(C(=O)N4CCCCC4)ccc32)c1,0%,–
c1coc(-c2ccc3ncnc(NCc4cccs4)c3c2)c1,-11.6%,–
c1cncc(-c2ccc3ncnc(NCc4cccs4)c3c2)c1,-14.9%,–
Cc1ccc(-c2cc(C(=O)NC3CCCCC3)c3ccccc3n2)cc1C,-2.04%,–
CCNC(=O)c1ccc(-c2ccc3ncnc(NCC4CCCO4)c3c2)o1 (stereo not given),1.21%,–
O=S(=O)(NCC1CCC(NS(=O)(=O)c2c(F)cccc2F)CC1)c1ccc2c(c1)OCCO2 (stereo not given),11.3%,–
c1nc(NCCc2cnc[nH]2)c2cc(-c3ccoc3)ccc2n1,2.06%,–
C[C@H](N)C(=O)Nc1ccc(Cl)cc1C(=O)c1ccc[nH]1,-0.796%,–
CCCn1c(C)nc2c(N(CCN(CC)CC)CCN(CC)CC)nc(C)nc21,14.2%,–
c1cncc(CNc2ncnc3ccc(-c4ccc5c(c4)OCO5)cc23)c1,4.05%,–
O=C(O)CNc1cccc(-c2nn3c(=O)cc(N4CCNCC4)nc3s2)c1,0.814%,–
O=C(Nc1ccc2ccccc2c1)Nc1nnc(-c2ccccc2F)s1,10.1%,–
Cc1ccnc(NC(=S)N2CCCN(c3cccc(C(F)(F)F)c3)CC2)c1,9.15%,–
COc1cc(O)c(C(CC(=O)N2CCC[C@@H](C)C2)c2ccc3c(c2)OCO3)c(OC)c1 (stereo not given in full),0.445% [at 114 µM],–

Structure (SMILES),"activity change, negative = inhibition",Potency
COc1ccc(OC)c(C2=Nn3c(nnc3-c3cc(OC)ccc3OC)SC2)c1,6.92%,–
CN(Cc1ccco1)c1ncnc2ccc(-c3ccccc3Cl)cc12,8.68%,–
O=C1CCc2cc(S(=O)(=O)Nc3ccc(F)c(Cl)c3)c(F)cc2N1,–,inactive
Cc1nnc(-c2cnn(C)c2N)o1,3.58%,–
O=C(NCc1ccccc1)Nc1ncnc2c1C(c1ccccc1)c1c(ccc3ccccc13)O2 (stereo not given),-1.64%,–
Nc1nc(NCc2ccc(-c3cccnc3)cc2)c2ccccc2n1,10.2%,–
O=C1c2ccccc2C(=O)N1c1ccccn1,-3.37%,–
CC1(C)CC[C@]2(C(=O)O)CC[C@]3(C)C(=CCC4[C@@]5(C)C[C@@H](O)[C@H](O)[C@@](C)(CO)C5CC[C@]43C)C2C1 (stereo not given in full),-5.02% [at 28 µM],–
O=C1c2ccccc2C(=O)N1c1ccc(O)cc1,5.79%,–
O=C(c1ccc2c(c1)ncn2-c1ccccc1)N1CCCCC1,-17.6%,–
Cc1ccc(S(=O)(=O)N2CCN(c3nc(-c4ccco4)nc4ccccc34)CC2)cc1,6.46%,–
CC1(C)CC(C(=O)Nc2ccc([S+](=O)([O-])Nc3nccs3)cc2)C1,5.51%,–
Cc1cc2c(s1)c1cnn(Cc3ccc(C(C)C)cc3)c(=O)c1n2C,12.6%,–
FC(F)(F)c1cc(-c2ccc(CNc3nc(C4CCCC4)nc4ccccc34)cc2)ccn1,2.11%,–
O=C(Nc1ccccc1)Nc1nc(Nc2cc(F)cc(F)c2)nc(NC2CCCC2)n1,4.49%,–
COc1ccc(S(=O)(=O)N2CCN(S(=O)(=O)c3ccc(OC)cc3)CC2)cc1,–,inactive
CCOC(=O)c1ccc(-c2ccc3ncnc(N(C)Cc4sccc4C)c3c2)o1,6.7%,–
O=C(Nc1ccc(-n2cncn2)c(F)c1)Nc1nnc(-c2ccncc2)s1,15.6%,–
N#CN1CCC(NS(=O)(=O)c2ccc(F)cc2)C1 (stereo not given),0.122%,–
CCOC(=O)c1ccoc1-c1ccc2ncnc(N(C)Cc3sccc3C)c2c1,-26.9%,–
